Assay results published in PubChem BioAssay AID1159580 (chemical genetic matrix, 2015).
Among all 5,500 compounds or so, about 2,000 (36%) were called active. Another 18% or so got no clear call; they are omitted. Rule as the data show it: active = normalized growth mostly below about 0.91 (no sharp cut-off); inconclusive = no clear call, values can overlap the other calls; inactive = mostly above about 0.92. Some of the results follow.

Test: chemical genetic growth profiling, strain panel (AID 1159580);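 also: tested at 20 µM; growth read once vehicle control cultures reached saturation at 30 °C; 1 = growth at the plate median or of vehicle wells; lower values mean less growth of the strain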
Conditions: growth OD
[1] = S. cerevisiae deletion strains, locus YHR030C, strain SLT2, stronger effect = lower value
[2] = S. cerevisiae deletion strains, locus YHR079C, strain IRE1, stronger effect = lower value
[3] = S. cerevisiae deletion strains, locus YJL095W, strain BCK1, stronger effect = lower value
[4] = S. cerevisiae deletion strains, locus YJR066W, strain TOR1, stronger effect = lower value
[5] = S. cerevisiae deletion strains, locus YLR113W, strain HOG1, stronger effect = lower value
[6] = S. cerevisiae deletion strains, locus YNL183C, strain NPR1, stronger effect = lower value
[7] = S. cerevisiae deletion strains, locus YOR231W, strain MKK1, stronger effect = lower value
[8] = S. cerevisiae deletion strains, locus YPL256C, strain CLN2, stronger effect = lower value
[9] = S. cerevisiae deletion strains, locus YDL101C, strain DUN1, stronger effect = lower value
[10] = S. cerevisiae deletion strains, locus YAR019C, strain CDC15, stronger effect = lower value
[11] = S. cerevisiae deletion strains, locus YBL105C, strain PKC1, stronger effect = lower value
[12] = S. cerevisiae deletion strains, locus YBR135W, strain CKS1, stronger effect = lower value
[13] = S. cerevisiae deletion strains, locus YBR136W, strain MEC1, stronger effect = lower value
[14] = S. cerevisiae deletion strains, locus YBR160W, strain CDC28, stronger effect = lower value
[15] = S. cerevisiae deletion strains, locus YDL017W, strain CDC7, stronger effect = lower value
[16] = S. cerevisiae deletion strains, locus YDL028C, strain MPS1, stronger effect = lower value
[17] = S. cerevisiae deletion strains, locus YDL108W, strain KIN28, stronger effect = lower value
[18] = S. cerevisiae deletion strains, locus YDL132W, strain cdc53, stronger effect = lower value
[19] = S. cerevisiae deletion strains, locus YDL214C, strain PRR2, stronger effect = lower value
[20] = S. cerevisiae deletion strains, locus YDR052C, strain DBF4, stronger effect = lower value
[21] = S. cerevisiae deletion strains, locus YDR054C, strain cdc34, stronger effect = lower value
[22] = S. cerevisiae deletion strains, locus YDR226W, strain ADK1, stronger effect = lower value
[23] = S. cerevisiae deletion strains, locus YDR477W, strain SNF1, stronger effect = lower value
[24] = S. cerevisiae deletion strains, locus YER123W, strain YCK3, stronger effect = lower value
[25] = S. cerevisiae deletion strains, locus YER133W, strain GLC7, stronger effect = lower value
[26] = S. cerevisiae deletion strains, locus YFL009W, strain cdc4, stronger effect = lower value
[27] = S. cerevisiae deletion strains, locus YFL029C, strain CAK1, stronger effect = lower value
[28] = S. cerevisiae deletion strains, locus YFR003C, strain YPI1, stronger effect = lower value
[29] = S. cerevisiae deletion strains, locus YFR019W, strain FAB1, stronger effect = lower value
[30] = S. cerevisiae deletion strains, locus YFR028C, strain CDC14, stronger effect = lower value
[31] = S. cerevisiae deletion strains, locus YGR040W, strain KSS1, stronger effect = lower value
[32] = S. cerevisiae deletion strains, locus YGR052W, strain FMP48, stronger effect = lower value
[33] = S. cerevisiae deletion strains, locus YGR092W, strain DBF2, stronger effect = lower value
[34] = S. cerevisiae deletion strains, locus YHR082C, strain KSP1, stronger effect = lower value
[35] = S. cerevisiae deletion strains, locus YHR205W, strain SCH9, stronger effect = lower value
[36] = S. cerevisiae deletion strains, locus YIL147C, strain SLN1, stronger effect = lower value
[37] = S. cerevisiae deletion strains, locus YJL128C, strain PBS2, stronger effect = lower value
[38] = S. cerevisiae deletion strains, locus YJL157C, strain FAR1, stronger effect = lower value
[39] = S. cerevisiae deletion strains, locus YJR016C, strain ILV3, stronger effect = lower value
[40] = S. cerevisiae deletion strains, locus YJR066W, strain TOR1 (second series), stronger effect = lower value
[41] = S. cerevisiae deletion strains, locus YKL048C, strain ELM1, stronger effect = lower value
[42] = S. cerevisiae deletion strains, locus YKL067W, strain YNK1, stronger effect = lower value
[43] = S. cerevisiae deletion strains, locus YKL101W, strain HSL1, stronger effect = lower value
[44] = S. cerevisiae deletion strains, locus YKL193C, strain SDS22, stronger effect = lower value
[45] = S. cerevisiae deletion strains, locus YKL203C, strain TOR2, stronger effect = lower value
[46] = S. cerevisiae deletion strains, locus YLR133W, strain CKI1, stronger effect = lower value
[47] = S. cerevisiae deletion strains, locus YLR403W, strain SFP1, stronger effect = lower value
[48] = S. cerevisiae deletion strains, locus YML070W, strain DAK1, stronger effect = lower value
[49] = S. cerevisiae deletion strains, locus YMR001C, strain CDC5, stronger effect = lower value
[50] = S. cerevisiae deletion strains, locus YMR205C, strain PFK2 (second series), stronger effect = lower value
[51] = S. cerevisiae deletion strains, locus YMR277W, strain FCP1, stronger effect = lower value
[52] = S. cerevisiae deletion strains, locus YNL006W, strain LST8, stronger effect = lower value
[53] = S. cerevisiae deletion strains, locus YNL020C, strain ARK1, stronger effect = lower value
[54] = S. cerevisiae deletion strains, locus YNL161W, strain CBK1, stronger effect = lower value
[55] = S. cerevisiae deletion strains, locus YNL207W, strain RIO2, stronger effect = lower value
[56] = S. cerevisiae deletion strains, locus YNL222W, strain SSU72, stronger effect = lower value
[57] = S. cerevisiae deletion strains, locus YNL307C, strain MCK1 (second series), stronger effect = lower value
[58] = S. cerevisiae deletion strains, locus YOL078W, strain AVO1, stronger effect = lower value
[59] = S. cerevisiae deletion strains, locus YOL136C, strain PFK27, stronger effect = lower value
[60] = S. cerevisiae deletion strains, locus YOR061W, strain CKA2, stronger effect = lower value
[61] = S. cerevisiae deletion strains, locus YOR119C, strain RIO1, stronger effect = lower value
[62] = S. cerevisiae deletion strains, locus YOR329C, strain SCD5, stronger effect = lower value
[63] = S. cerevisiae deletion strains, locus YPL031C, strain PHO85, stronger effect = lower value
[64] = S. cerevisiae deletion strains, locus YPL153C, strain RAD53, stronger effect = lower value
[65] = S. cerevisiae deletion strains, locus YPL204W, strain HRR25, stronger effect = lower value
[66] = S. cerevisiae deletion strains, locus YPL209C, strain IPL1, stronger effect = lower value
[67] = S. cerevisiae deletion strains, locus YPR025C, strain CCL1, stronger effect = lower value
[68] = S. cerevisiae deletion strains, locus YPR106W, strain ISR1, stronger effect = lower value
[69] = S. cerevisiae deletion strains, locus YPR111W, strain DBF20, stronger effect = lower value
[70] = S. cerevisiae deletion strains, strain NNK1, stronger effect = lower value
[71] = S. cerevisiae deletion strains, strain TSCII, stronger effect = lower value

Measured: normalized growth

O=C(Nc1ccccc1)OCC(CN1CCCCC1)OC(=O)Nc1ccccc1 (configuration not stated)
inactive: [1] 1 | [2] 1.03 | [3] 1 | [4] 0.925 | [5] 1.01 | [6] 0.949 | [7] 1.01 | [8] 0.988

N/C(=N/OC(=O)Nc1ccccc1)c1ccc(C2SCCS2)cc1
active: S. cerevisiae deletion strains, locus YAL013W, strain DEP1, stronger effect = lower value 0.889 | S. cerevisiae deletion strains, locus YBR229C, strain ROT2, stronger effect = lower value 0.892 | [9] 0.753 | S. cerevisiae deletion strains, locus YEL061C, strain CIN8, stronger effect = lower value 0.833 | S. cerevisiae deletion strains, locus YGR078C, strain PAC10, stronger effect = lower value 0.879 | [1] 0.343 | S. cerevisiae deletion strains, locus YHR087W, strain rtc3, stronger effect = lower value 0.829 | S. cerevisiae deletion strains, locus YJR043C, strain POL32, stronger effect = lower value 0.89 | S. cerevisiae deletion strains, locus YJR075W, strain HOC1, stronger effect = lower value 0.772 | S. cerevisiae deletion strains, locus YKL190W, strain CNB1, stronger effect = lower value 0.924 | S. cerevisiae deletion strains, locus YLR039C, strain RIC1, stronger effect = lower value 0.767 | S. cerevisiae deletion strains, locus YLR085C, strain ARP6, stronger effect = lower value 0.39 | S. cerevisiae deletion strains, locus YLR262C, strain YPT6, stronger effect = lower value 0.759 | S. cerevisiae deletion strains, locus YML094W, strain GIM5, stronger effect = lower value 0.801 | S. cerevisiae deletion strains, locus YMR219W, strain ESC1, stronger effect = lower value 0.884 | S. cerevisiae deletion strains, locus YMR263W, strain SAP30, stronger effect = lower value 0.87 | S. cerevisiae deletion strains, locus YMR307W, strain GAS1, stronger effect = lower value 0.557 | S. cerevisiae deletion strains, locus YNL153C, strain GIM3, stronger effect = lower value 0.652 | S. cerevisiae deletion strains, locus YNL298W, strain CLA4 (second series), stronger effect = lower value 0.797 | S. cerevisiae deletion strains, locus YNR030W, strain Alg12, stronger effect = lower value 0.81 | S. cerevisiae deletion strains, locus YPL055C, strain LGE1, stronger effect = lower value 0.694 | S. cerevisiae deletion strains, locus YPR135W, strain CTF4, stronger effect = lower value 0.436
inactive: S. cerevisiae deletion strains, locus YDL134C, strain PPH21, stronger effect = lower value 0.972 | S. cerevisiae deletion strains, locus YDR150W, strain NUM1, stronger effect = lower value 0.851 | S. cerevisiae deletion strains, locus YGR229C, strain SMI1, stronger effect = lower value 1.01 | S. cerevisiae deletion strains, locus YNL322C, strain KRE1, stronger effect = lower value 0.991 | S. cerevisiae strains, strain wild type, stronger effect = lower value 0.988

N/C(=N/O)c1ccc(Oc2ccc(C3SCCS3)cc2)c([N+](=O)[O-])c1
inactive: [10] 1.01 | [11] 0.992 | [12] 0.979 | [13] 1.01 | [14] 0.997 | [15] 0.992 | [16] 1.01 | [9] 0.991 | [17] 0.99 | [18] 0.973 | [19] 0.992 | [20] 0.992 | [21] 0.988 | [22] 0.998 | [23] 1.01 | [24] 1.01 | [25] 0.994 | [26] 0.992 | [27] 1 | [28] 0.985 | [29] 1.02 | [30] 1 | [31] 1 | [32] 1.07 | [33] 0.993 | [1] 0.874 | [2] 1.06 | [34] 1.12 | [35] 1.01 | [36] 0.996 | [3] 1.01 | [37] 0.93 | [38] 1.01 | [39] 0.993 | [40] 1.01 | [4] 1.02 | [41] 0.988 | [42] 0.981 | [43] 0.986 | [44] 0.979 | [45] 1.11 | [5] 1.02 | [46] 1.01 | [47] 1.05 | [48] 1.01 | [49] 1 | [50] 0.994 | [51] 0.995 | [52] 0.988 | [53] 1.03 | [54] 0.981 | [6] 1.08 | [55] 0.984 | [56] 0.979 | [57] 1.02 | [58] 0.978 | [59] 1.02 | [60] 0.995 | [61] 1.04 | [7] 1.03 | [62] 0.991 | [63] 0.998 | [64] 0.988 | [65] 1 | [66] 0.984 | [8] 0.995 | [67] 0.985 | [68] 0.994 | [69] 0.978 | [70] 0.995 | [71] 1.01

Cc1ccc(NC(=S)C(C#N)C(=O)N2CCOCC2)c(C)c1 (configuration not stated)
inactive: [10] 0.993 | [11] 0.997 | [12] 0.988 | [13] 0.972 | [14] 0.991 | [15] 0.992 | [16] 0.988 | [9] 0.995 | [17] 0.991 | [18] 0.991 | [19] 1.04 | [20] 0.998 | [21] 0.99 | [22] 0.98 | [23] 1.05 | [24] 1.05 | [25] 1.05 | [26] 0.985 | [27] 0.995 | [28] 0.995 | [29] 1.01 | [30] 0.993 | [31] 1.05 | [32] 1.11 | [33] 1.02 | [1] 1.03 | [2] 1.04 | [34] 1.21 | [35] 0.908 | [36] 0.983 | [3] 1.02 | [37] 0.937 | [38] 1.02 | [39] 0.991 | [40] 1.05 | [4] 1.19 | [41] 1.01 | [42] 1.02 | [43] 1.01 | [44] 0.983 | [45] 1.09 | [5] 1.07 | [46] 1.03 | [47] 0.957 | [48] 1.05 | [49] 0.994 | [50] 1.03 | [51] 0.989 | [52] 0.991 | [53] 1.04 | [54] 0.991 | [6] 1.18 | [55] 0.985 | [56] 0.991 | [57] 1.02 | [58] 0.985 | [59] 1.05 | [60] 1.01 | [61] 1.11 | [7] 1.11 | [62] 0.993 | [63] 1.04 | [64] 1.03 | [65] 1.06 | [66] 0.99 | [8] 1.06 | [67] 0.997 | [68] 1.01 | [69] 1 | [70] 0.999 | [71] 0.994
